Reference: PubChem BioAssay (NCI)
“And” between values parts separate entries of the source, which are not always exact repeats. Equal values may be shown once. This is part of a sample that, as a whole, favours compounds with a hit. Of some 79,000 tested, about 15% had one in any assay. A structure can be active in one record and inactive in another. The source made the active and inactive calls. Rule as the data show it: active = growth inhibition above about 70%; inactive = the rest. Where a SMILES comes first, the peptide text is derived from it. [ ]: non-standard residue; d: D form. The star is where a group is joined. ξ: configuration not given here. ξNMe2Val = CC(C)C(C(=O)*)N(C)C; NMeV = CN[CH](C(=O)O)C(C)C; NHBn = c1ccc(CN*)cc1

How the values were obtained:
[1] = NCI Yeast Anticancer Drug Screen. Data for the rad50 strain (AID 155);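 also: 0% = growth of vehicle-only cultures of the same strain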; conditions: S. cerevisiae rad50 strain growth inhibition; at 50.0 µM; stronger effect = higher value
Procedure, shortened: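 Inhibition values express reduced yeast growth in compound-treated cultures relative to vehicle-treated controls.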

[2] = NCI Yeast Anticancer Drug Screen. Data for the mec2-1 strain (AID 157); conditions: S. cerevisiae mec2-1 strain, at 50.0 µM, stronger effect = higher value
Procedure, shortened: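 Compounds were applied to mec2-1 yeast cells. Their growth was then compared with that of vehicle-treated cultures to give growth inhibition.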

[3] = NCI Yeast Anticancer Drug Screen. Data for the sgs1 mgt1 strain (AID 161);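 also: 0% = growth of cultures given vehicle only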; conditions: S. cerevisiae sgs1 mgt1 strain, at 50.0 µM, stronger effect = higher value
Procedure, shortened: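 Yeast cells carrying a defined DNA-repair defect were exposed to test compounds. Growth inhibition was measured relative to vehicle-treated controls.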

[4] = NCI Yeast Anticancer Drug Screen. Data for the cln2 rad14 strain (AID 165);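 also: 0% = growth equal to vehicle treated cultures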; conditions: S. cerevisiae cln2 rad14 strain, at 50.0 µM, stronger effect = higher value
Procedure, shortened: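 Strain: cln2 rad14 yeast, altered in cell cycle control and DNA damage repair. Read-out: growth inhibition vs vehicle.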

[5] = NCI Yeast Anticancer Drug Screen. Data for the bub3 strain (AID 167); conditions: S. cerevisiae bub3 mutant strain, at 50.0 µM, stronger effect = higher value
Procedure, shortened: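 Steps: expose the mutant yeast strain to compound; grow alongside vehicle-treated cultures; measure growth; express inhibition against the vehicle cultures.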

[6] = NCI Yeast Anticancer Drug Screen. Data for the mlh1 rad18 strain (AID 175); conditions: S. cerevisiae mlh1 rad18 strain growth inhibition; at 50.0 µM; stronger effect = higher value
Procedure, shortened: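 A repair-deficient yeast strain is exposed to test compound, and growth is scored relative to vehicle-treated controls.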

Measured: growth inhibition

O.[Co].[NH2-].[NH2-].[NH2-].[NH2-].[NH2-]
inactive: [1] 27.9% | [2] -27.1% | [3] 36.2% | [4] 12.8% | [5] 24.2% | [6] 33.4%

CN(C)C(=O)C(Cl)Cl
inactive: [1] -0.75% | [2] 7.3% | [3] -4% | [4] -7.25% | [5] 12.8% | [6] 2.25%

O=C(COc1ccc(Cl)cc1C(=O)O)Nc1cccc(NC(=O)Nc2cccc(S(=O)(=O)F)c2)c1
inactive: [1] 2.3% | [2] -13.3% | [3] -12.9% | [4] -17.9% | [5] 1.95% | [6] 11.6%

ClCCCCl
inactive: [1] 13.2% | [2] -15.8% | [3] -3.85% | [4] -7.4% | [5] 4.9% | [6] -27.6%

OC(COc1cccc2ccccc12)CN(CCCl)CCCl (centres undefined)
inactive: [1] 6.85% | [2] -12.5% | [3] -5.6% | [4] 4.05% | [5] 8.55% | [6] -30.1%

CNC(=S)P(c1ccccc1)c1ccccc1
inactive: [1] 9.4% | [2] 15.2% | [3] 7.1% | [4] 22.4% | [5] 13.4% | [6] 10.4%

CCCNP(=S)(NCCC)NCCC
inactive: [1] 1% | [2] -10.4% | [3] 8.5% | [4] -16.4% | [5] 0% | [6] 22%

COc1cccc(C=C(C#N)C#N)c1OC
inactive: [1] -9.8% | [2] -8.05% | [3] -3.35% | [4] 5.05% | [5] -3.8% | [6] 4.5%

N=C(N)SCc1ccc(Cl)c(Cl)c1 (tested in a mixture with another compound)
inactive: [1] 13.6% | [2] 10.8% | [3] -3.55% | [4] -6.1% | [5] 3.5% | [6] 10.7%

CC(=O)C(=O)c1ccccc1
inactive: [1] -14.6% | [2] 6.5% | [3] -0.45% | [4] -25.8% | [5] -19.7% | [6] -21.5%

[Br][Ni][Br].c1ccc([PH+](CC[PH+](c2ccccc2)c2ccccc2)c2ccccc2)cc1
inactive: [1] -36.1% | [2] -7.15% | [3] -23.8% | [4] 32.2% | [5] 8.9% | [6] 0.9%

Oc1cc(Cl)c(O)c(Cl)c1
inactive: [1] 2.9% | [2] -2.05% | [3] 4.15% | [4] -37.9% | [5] -20.2% | [6] -7.55%

O=C1C=CC=C[C@@H]2C(C3OCCO3)CC[C@H]12.[C-]#[O+].[C-]#[O+].[C-]#[O+].[Fe] (some centres undefined)
inactive: [1] 4.3% | [2] 14.8% | [3] -7.3% | [4] 23.1% | [5] 7.5% | [6] 4.75%

CC(CC(C#N)(c1ccccc1)c1ccccc1)N1CCCCC1 (centres undefined)
inactive: [1] 27.6% | [2] 14% | [3] -22.9% | [4] 12.1% | [5] 33.5% | [6] 27.4%

COc1cc2c(cc1OC)C13CCN4CC5=CCOC(CC(=O)O)C(C5CC41)C3N2 (centres undefined)
inactive: [1] 14.2% and -40.6% | [2] 26.1% and -27.1% | [3] 47.1% and -32.6% | [5] -18.6% and -38.2% | [6] 3.35% and -34.1%
91.8% (active) and 10.6% (inactive): [4]

Cn1c(=O)c2ncnnc2n(C)c1=O
inactive: [1] 31.6% | [2] 22.9% | [3] 27.9% | [4] 0.5% | [5] 36.8% | [6] 45.1%

CN1CC=C(c2cccn2C)CC1
inactive: [1] -24.2% | [2] -24.9% | [3] -6.45% | [4] 4.05% | [5] -10.4% | [6] -37.8%

O=[N+]([O-])c1ncc[nH]1
inactive: [1] 6.75% | [2] -19.7% | [3] 11.6% | [4] 3.1% | [5] 8.2% | [6] 14.9%

C1CCC2[N-]CCCC2C1.C1CCC2[N-]CCCC2C1.O=[N+]([O-])O.O=[N+]([O-])O.[Cu+2] (centres undefined)
inactive: [1] 21.6% | [2] 21.6% | [3] 15.2% | [4] -19.2% | [5] -4.35% | [6] 25.1%

O=S(=O)(O)O.[W]
inactive: [1] 27.2% | [2] -7.55% | [3] 14.3% | [4] -5.65% | [5] 18% | [6] -8.95%

CC12C(=O)C(C)(C(c3ccccc3)=C1c1ccccc1)C1(C#N)NC21C#N (centres undefined)
inactive: [1] 14.9% | [2] 2.65% | [3] 22.8% | [4] 18.2% | [5] 13.8% | [6] 40%

O=C(O)C1C2Cc3ccccc3C21 (centres undefined)
inactive: [1] 18.1% | [2] 10.4% | [3] -8.35% | [4] -5.9% | [5] -20.3% | [6] -12.6%

C[N+](C)(C)Cc1cccc([N+](=O)[O-])c1
inactive: [1] -47.9% | [2] -5.5% | [3] -3.8% | [4] -40.7% | [5] -4% | [6] 13.2%

CS(=O)(=O)CCC(N)P(=O)(O)O (centres undefined)
inactive: [1] -45.9% | [2] -47.9% | [3] -48.5% | [4] -9.4% | [5] -21.8% | [6] -30.8%

O=C(O)CC(S)C(=O)O (centres undefined)
inactive: [1] -19.1% | [2] 10.4% | [3] -3.7% | [4] -38.3% | [5] -9.85% | [6] 14.6%

CNC(C)C(O)c1ccccc1 (centres undefined)
inactive: [1] 15.3% and 4.1% | [2] -14.3% and -2.1% | [3] 7.45% and -21.6% | [4] 14.9% and 10.5% | [5] 10% and -5.85% | [6] 13.3% and 8.9%

COCCCNP(=O)(OC(C)C)OC(C)C
inactive: [1] 0.75% | [2] 0.85% | [3] 8.6% | [4] 5.8% | [5] 9.2% | [6] 14.8%

CC(C)C(NC(=O)C(C(C)C)N(C)C)C(=O)N(C)C(C(=O)N1CCCC1C(=O)N1CCCC1C(=O)NCc1ccccc1)C(C)C (centres undefined) (ξNMe2Val-V[NMeV]PP-NHBn; configuration not given here)
inactive: [1] -18.3% | [2] -17.7% | [3] -22.9% | [4] 12% | [5] 3.55% | [6] -47%

O=P(O)(O)CCCCP(=O)(O)O.[Zn+2]
inactive: [1] -3.05% | [2] -2.45% | [3] 1.6% | [4] -5.1% | [5] 3.75% | [6] 7.05%

COc1ccc(/C=C/C(=O)c2c(-c3ccccc3)nn(C)c(=O)c2N2CC2C)cc1 (centres undefined)
inactive: [1] -11.6% | [2] 19.9% | [3] -10.4% | [4] -7.2% | [5] -4.8% | [6] -13.4%

O=C1C(=O)c2ccccc2-c2ccccc21
inactive: [1] 36.6% and 34.6% | [2] 31.1% and 18.2% | [3] 32.8% and 25.5% | [4] -6.65% and -35.9% | [5] 25.9% and 30.6% | [6] 5.35% and 9.6%

Cn1c(=O)n(C2(C)C[Se]C2)c2ccccc21
inactive: [1] -11.5% | [2] -15.7% | [3] -16.8% | [4] -15.4% | [5] -13.7% | [6] -22.5%

CC(C)(C[N+](=O)[O-])C[N+](=O)[O-]
inactive: [1] -1.45% | [2] -34.1% | [3] 15.6% | [4] -19.1% | [5] -1.7% | [6] 10.9%

CC[As](CC)SC(CC[C@@H](C)C1CC[C@@]2(C)C3=C(CC[C@]12C)[C@@]1(C)CC[C@H](O)C(C)(C)[C@@H]1CC3)C(C)C (some centres undefined)
inactive: [1] 3.95% | [2] 17.6% | [3] -8.15% | [4] -21.1% | [5] -1.55% | [6] -25.6%

CCCC(=O)OCC[N+](C)(C)C
inactive: [1] -1.35% and 12.7% | [2] -21.9% and -18.6% | [3] -10.7% and 25.4% | [4] 18.9% and 5.95% | [5] -12.1% and 6.6% | [6] 4.05% and 18.2%

CNC(=O)Oc1cccc(NC(=O)OC(C)(C)C)c1
inactive: [1] 3.5% | [2] 14.8% | [3] 27.1% | [4] 1.45% | [5] 29.1% | [6] 15.1%

CC[C@@]1(O)C(=O)OCc2c1cc1n(c2=O)Cc2c-1nc1ccccc1c2C=Nc1ccccc1N[C@@H]1c2cc3c(cc2[C@@H](c2cc(OC)c(O)c(OC)c2)[C@H]2C(=O)OC[C@@H]21)OCO3
69.9% (inactive) and 85.9% (active): [5]
63% (inactive) and 82% (active): [4]
active: [1] 78.8% and 86.8% | [2] 71.7% and 80.9% | [3] 76.5% and 84.7%
39.6% (inactive) and 85.8% (active): [6]

COP(=O)(OC)N1CCCCC1
inactive: [1] 29% | [2] 20.4% | [3] 12.7% | [4] 12.4% | [5] 22% | [6] 27.6%

O=C(NCP(=O)(O)O)c1cccnc1
inactive: [1] -10.7% and -6.8% | [2] -29.5% and -10.8% | [3] -4.9% and 6.8% | [4] -37.6% and -25.1% | [5] -32.8% and -6.75% | [6] 2.85% and -10.2%
